Screening data (PubChem BioAssay)
The list is not random: actives were taken first. Their share in the collection is about 3.9%.
TWEAK Fn14 block = TWEAK-Fn14 signaling inhibition; TWEAK-stimulated Fn14 reporter cells, luciferase luminescence, 8 h; 360,000 compounds, 2% hits; inhibition, % at 10 µM; in the data active means inhibition above about 50%
C8 TRAIL sens = sensitizes caspase-8 expressing cells to TRAIL. NB7+C8 cells + TRAIL, ATPlite viability luminescence. inhibition (viability loss, TRAIL sensitization), % at 10 µM. 360,000 compounds, 1% hits. AID 624354;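 active means compounds causing at least 50% loss of cell viability in the single-dose screen, relative to plate controls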
TROY signal inh = TROY signaling inhibition; Q293 LMP1-TROYcd NF-kB luciferase reporter, 4 h; inhibition, % at 10 µM; 360,000 compounds, 0.98% hits;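 active means compounds whose plate-normalised and pattern-corrected inhibition of the luciferase reporter signal at the single screening dose is 50% or more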
HIF-2a block = HIF-2a inhibition; 786-0 RCC cells HIF-2a reporter, luciferase luminescence, overnight; 360,000 compounds, 0.72% hits; AID 624352; inhibition, % at 18.8 µM;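 active means inhibition of the luminescence signal of 40% or more relative to plate controls, in a single-dose primary screen at 18.75 µM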
HSP90 inh = HSP90 refolding inhibition in rabbit reticulocyte lysate; luciferase refolding luminescence, 3 h; inhibition, % at 5.6 µM; 290,000 compounds, 0.91% hits; AID 1789;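 active means inhibition above the screen-wide mean plus 3 SD, computed separately per campaign, cut at about 16% in these data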;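 further: 0% = DMSO wells and 100% = 60 µM geldanamycin wells; inhibitors lower the luminescence because luciferase stays unfolded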
aSyn 5UTR inh = MLPCN primary screen, SNCA 5' untranslated region; 300,000 compounds, 0.82% hits; alpha-synuclein 5'UTR reporter, inhibitor activity; inhibition, % (tested at 7.5 µM); in the data active means inhibition above about 60%;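 further: H4 neuroglioblastoma cells stably carrying SNCA 5'UTR luciferase fusion; 0% = DMSO wells and 100% = positive control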
Starred values were filed as active, the others as inactive.

COc1cc(NC(=O)Nc2nc(C(N)Cc3ccc(C(F)(F)F)cc3)cs2)cc(OC)c1OC (stereo not drawn) was read as TWEAK Fn14 block 5, C8 TRAIL sens 53*, TROY signal inh 14 and HIF-2a block 2.
`C=CCn1c(C)cc(C(=O)CSc2nc3ccccc3c(=O)[nH]2)c1C` gave TWEAK Fn14 block 14, C8 TRAIL sens 25, TROY signal inh -12, HIF-2a block -166 and HSP90 inh 1.
Screening Cc1ccc(CNC(=S)Nc2ccc3c(c2)c(=O)n(C)n3Cc2cccc(C(F)(F)F)c2)cc1 returned TWEAK Fn14 block 57*, C8 TRAIL sens 18, TROY signal inh 61* and HIF-2a block 2.
For Cc1ccc2oc(-c3ccco3)nc2c1 the results were TWEAK Fn14 block 13, C8 TRAIL sens 4, TROY signal inh -30, HIF-2a block -55, HSP90 inh -3 and aSyn 5UTR inh -137.
`Cc1ccc(C(=O)c2cc([N+](=O)[O-])ccc2N2CCCCC2)cc1` gave TWEAK Fn14 block 23, C8 TRAIL sens -4, TROY signal inh -2, HIF-2a block 29, HSP90 inh -1 and aSyn 5UTR inh 81*.
COc1ccc(OC)c(S(=O)(=O)Nc2ccc(-c3ccc4nncn4n3)cc2)c1 was read as TWEAK Fn14 block 4, C8 TRAIL sens 66*, TROY signal inh 3, HIF-2a block 28 and aSyn 5UTR inh 36.
COc1ccc(Nc2nc(-c3cccc([N+](=O)[O-])c3)nc3ccccc23)cc1 was read as TWEAK Fn14 block 80*, C8 TRAIL sens -5, TROY signal inh 25, HIF-2a block -46, HSP90 inh 5 and aSyn 5UTR inh 48.
For Cc1cc(C(=O)CSc2nnc(-c3ccccc3)n2-c2ccccc2)c(C)n1-c1ncn[nH]1 the results were TWEAK Fn14 block -16, C8 TRAIL sens -14, TROY signal inh -17, HIF-2a block 8, HSP90 inh -1 and aSyn 5UTR inh 1.
CC(NC(=O)CNC(=O)C1CCCCC1)c1cccc(Cl)c1 (stereo not drawn) was read as TWEAK Fn14 block 27, C8 TRAIL sens -15, TROY signal inh 15, HIF-2a block 18, HSP90 inh 2 and aSyn 5UTR inh 12.
For O=C1c2cccc3c([N+](=O)[O-])ccc(c23)C(=O)N1c1ccccn1 the results were TWEAK Fn14 block -111, C8 TRAIL sens 51*, TROY signal inh 30, HIF-2a block 26, HSP90 inh 0 and aSyn 5UTR inh -38.
O=C(Nc1nccs1)c1ccc(-c2ccc(Cl)cc2)o1 was read as TWEAK Fn14 block 23, C8 TRAIL sens 81*, TROY signal inh -53, HIF-2a block -357, HSP90 inh -1 and aSyn 5UTR inh -207.
CCOC(=O)N1CCN(C(=O)C[C@@H]2C[C@@]3(C(=O)OCC)CCCC=C3N(CCC3=CCCCC3)C2=O)CC1 was read as C8 TRAIL sens 6 and HIF-2a block 1.
`O=C(Cc1ccc(NC(=O)C2CCN(C(=O)C3CCCC3)CC2)cc1)Nc1ccc(C(=O)N2CCOCC2)cc1` gave TWEAK Fn14 block 2, C8 TRAIL sens -4, TROY signal inh -13 and HIF-2a block 3.
`Cc1cc(C)n(-c2cc(-n3nc(C)cc3C)ncn2)n1` gave TWEAK Fn14 block -16, C8 TRAIL sens 16, TROY signal inh -32, HIF-2a block -8, HSP90 inh 0 and aSyn 5UTR inh 4.
For COc1ccc(NC(=O)COC(=O)c2c3c(nc4ccccc24)CCCC3)cc1 the results were TWEAK Fn14 block 59*, C8 TRAIL sens 28, TROY signal inh 42, HIF-2a block -19, HSP90 inh 0 and aSyn 5UTR inh 20.
O=C1C(Cl)=C(NCCCO)C(=O)c2ccccc21 was read as TWEAK Fn14 block -23, C8 TRAIL sens 20, TROY signal inh -26, HIF-2a block 72*, HSP90 inh 7 and aSyn 5UTR inh -31.
For CSc1nc(N)n2nc(-c3ccc(Cl)cc3)cc2n1 the results were TWEAK Fn14 block -26, C8 TRAIL sens 45*, TROY signal inh -44, HIF-2a block -274, HSP90 inh -2 and aSyn 5UTR inh -59.
For CCC(=O)N1CCC1(C)C(=O)NS(=O)(=O)c1cccc(C#N)c1 (stereo not drawn) the results were TWEAK Fn14 block -22, C8 TRAIL sens 4, TROY signal inh 13 and HIF-2a block -17.
`COc1ccc(C(O)c2ncc(-c3ccccc3Cl)[nH]2)cc1F` (stereo not drawn) gave TWEAK Fn14 block 7, C8 TRAIL sens 4, TROY signal inh -13 and HIF-2a block -5.
CC1=C(C(=O)N(C(C)C)C(C)C)CC(CC(=O)NCCN2CCOCC2)C(=O)N1CCC1=CCCCC1 (stereo not drawn) was read as TWEAK Fn14 block -33, C8 TRAIL sens -16, TROY signal inh 0 and HIF-2a block -1.
`CCCOc1ccc2nc(NC(=O)OC)[nH]c2c1` gave HSP90 inh 2 and aSyn 5UTR inh 84*.
`CCOC(=O)C1=CC[C@@H](c2cccc(Br)c2)N(S(=O)(=O)c2ccc(F)cc2)[C@H]1c1cccc(Cl)c1` gave C8 TRAIL sens 14 and HIF-2a block 19.
Screening COc1ccc2nc(N=NC3=C(O)CC(C)(C)CC3=O)sc2c1 returned TWEAK Fn14 block 13, C8 TRAIL sens 49, TROY signal inh 33, HIF-2a block -39, HSP90 inh 1 and aSyn 5UTR inh -40.
Screening CC(=O)c1c(C)[nH]c(C(=O)Nc2cccc(C)n2)c1C returned TWEAK Fn14 block 53*, C8 TRAIL sens 47, TROY signal inh -1, HIF-2a block -120, HSP90 inh 13 and aSyn 5UTR inh -12.
COc1cc(/C=N\NC(=O)c2ccc(C)nc2)ccc1OC(=O)c1cccc(F)c1 was read as TWEAK Fn14 block 72*, C8 TRAIL sens 10, TROY signal inh 15, HIF-2a block -19, HSP90 inh -3 and aSyn 5UTR inh -2.
COc1cc(-c2cc(NC(C)=O)c3ncc(-c4cc(OC)c(OC)c(OC)c4)n3c2)cc(OC)c1OC was read as TWEAK Fn14 block 50*, C8 TRAIL sens 32, TROY signal inh 6 and HIF-2a block -84.
COc1cc(-c2cnc3c(NC(C)=O)cc(-c4ccccc4CN(C)C)cn23)cc(OC)c1OC was read as TWEAK Fn14 block 8, C8 TRAIL sens -8, TROY signal inh 5 and HIF-2a block -41.
For CC1(C)CC(=O)C=C(c2ccc(COC(=O)C(c3ccccc3)c3ccccc3)cc2)C1=O the results were TWEAK Fn14 block 1, C8 TRAIL sens -2, TROY signal inh 11 and HIF-2a block 4.
For CCOc1ccc(NC(=O)CN(C)Cc2ccc3c(c2)OCO3)cc1S(=O)(=O)N1CCCC1 the results were TWEAK Fn14 block 6, C8 TRAIL sens -13, TROY signal inh 17 and HIF-2a block -2.
